Screening results as filed in PubChem BioAssay.
KKLEB cytotox: CF airway cell cytotoxicity counter-screen; KKLEB CF airway cells viability, ATPlite luminescence, overnight; stronger effect = lower value; cells stimulated with P. aeruginosa culture filtrate; activity change (cytotoxicity), % at 5 µM; hit rate 0.36% among 360,000; AID 602141;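 active means corrected activity change at or below -50% at 5 µM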
TRPM1 prom inh: inhibitors of MITF-driven TRPM1 promoter in melanoma cells; hit rate 0.83% among 330,000; inhibition, % at 12.5 µM; SK-MEL-5 TRPM1 promoter luciferase, 24 h;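 active means mean inhibition across replicates of 60% or more, whatever share of single replicates reaches that level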
CF NFkB block: cystic fibrosis NF-kB activation inhibition; hit rate 0.86% among 360,000; AID 588850; inhibition, % at 5 µM; KKLEB NF-kB-GFP reporter, PAF-induced, GFP fluorescence overnight;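 active means at least 50% inhibition at 5 µM, scaled per plate between neutral and stimulator controls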;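 further: PAF is a Pseudomonas aeruginosa culture filtrate used as stimulus; plate controls were PAF-stimulated DMSO wells for no effect and unstimulated DMSO wells for full effect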
Peg3 prom inh: Peg3 promoter activity inhibition; inhibition, % at 20 µM; HeLa PEG-Prom luciferase reporter, luminescence, overnight; hit rate 1.7% among 360,000; AID 588405;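 active means inhibition of at least 50% at 20 µM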
CHOP inh: blocks CHOP induction under ER stress. inhibition, % at 10 µM. CHO-K1 CHOP-promoter luciferase, tunicamycin-induced, 15-18 h. AID 2732. hit rate 3.8% among 220,000;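 active means compounds that reduced the stress-induced luciferase reporter signal by more than about 70% of percent inhibition, limit read from the data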;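 further: 0% = tunicamycin plus vehicle and 100% = wells without tunicamycin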
HIF-2a inh: inhibitors of HIF-2a; 786-0 RCC cells HIF-2a reporter, luciferase luminescence, overnight; inhibition, % at 18.8 µM; hit rate 0.72% among 360,000;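 active means inhibition of the luminescence signal of 40% or more relative to plate controls, in a single-dose primary screen at 18.75 µM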
The depositor's hits bear a star; · = not tested or not shown. Only some compounds are listed: those with a hit (about 4.3% of all), similar ones and a draw of the others.

SMILES	KKLEB cytotox	TRPM1 prom inh	CF NFkB block	Peg3 prom inh	CHOP inh	HIF-2a inh
CCCOc1ccc(/C=N/Nc2cccc([N+](=O)[O-])c2)c(O)c1	-7.9	-80.0	-3.1	-283.4	74.1*	-265.2
CC(C)(C)C(=O)Nc1sc2c(c1-c1nc3ccccc3[nH]1)CCCC2	-16.1	14.4	7.3	1.4	82.8*	-14.4
O=[N+]([O-])c1cccc(Cl)c1NCCNc1ncc(C(F)(F)F)cc1Cl	-6.1	-17.1	2.1	-5.8	78.8*	-17.4
Cc1ccc(N=C2NC(=O)/C(=C/c3cccs3)S2)cc1C	-19.1	-25.2	51.5*	-69.3	63.4	-108.2
NC1=CC(=O)C(=O)c2ccccc21	-26.1	96.7*	68.4*	55.0*	·	0.3
O=C(O)CCNC(=O)/C(=C/C=C/c1ccccc1)NC(=O)c1ccccc1	-2.2	-2.4	16.5	-6.6	73.8*	20.0
N#CC1=C(N)NC(SCc2ccc(Br)cc2)=C(C#N)C12CCCCC2	-1.7	-5.3	3.9	25.8	93.5*	18.0
CCOC(=O)c1c(CN2CCNCC2)nc2ccc(Cl)cc2c1-c1ccccc1	0.7	89.9*	44.5	105.9*	·	-42.8
Cc1c(Nc2cc(N3CCOCC3)c3nonc3c2[N+](=O)[O-])c(=O)n(-c2ccccc2)n1C	·	·	·	·	-4.1	·
CCCCNC(=O)Cn1c(=O)oc2cc(S(=O)(=O)N3CC(C)CC(C)C3)ccc21 (configuration not stated)	-3.5	7.7	18.8	19.3	93.9*	21.6
CC(NC(=O)Nc1nnc(C(F)(F)F)s1)(C(F)(F)F)C(F)(F)F	-1.1	26.4	46.3	23.1	89.2*	1.3
CCCCNC(=O)C1(C)CCCCN1C(=O)c1c(Cl)cccc1Cl (configuration not stated)	-8.6	·	26.8	7.3	·	4.3
Cc1ccc(S(=O)(=O)N2CCCCC2)cc1NC(=O)c1nn(C)c(=O)c2ccccc12	-5.9	7.2	-11.7	13.5	·	7.4
Nc1c(Cl)c(Cl)nc(C(=O)OCC(=O)N2CCCC2=O)c1Cl	4.3	6.7	19.0	7.8	·	9.7
NC1=NC[C@H](Cc2ccccc2)N1CCCCC1CCCCC1	7.8	-9.4	3.7	70.7*	31.1	7.9
O=[N+]([O-])c1c(NCCO)cc(N2CCCCCC2)c2nonc12	-3.1	-5.3	-8.9	15.7	·	23.9
Cc1c(CN2CCC(CO)(Cc3cccc(C(F)(F)F)c3)CC2)c2ccccc2n1C	-18.9	26.7	32.1	111.6*	20.7	4.4
COC(=O)[C@@]12CCCCN1[C@H](c1ccc(-c3cccc(Cl)c3)c(OC)c1)[C@H]1C(=O)N(C)C(=O)[C@H]12	-12.1	1.5	15.2	22.2	·	28.4
O=C(Nc1nnc(Cc2ccc([N+](=O)[O-])cc2)s1)Nc1ccccc1F	3.7	0.3	-8.3	16.0	74.5*	9.7
N=c1n(Cc2ccc(Cl)cc2)c2ccccc2n1CC(O)COc1ccccc1 (configuration not stated)	-49.5	94.0*	33.8	101.4*	83.2*	-21.8
Cc1ccc(C(=O)NNC(=S)NC(=O)c2ccc(Cl)cc2)cc1	-15.3	12.1	36.0	12.1	94.2*	6.0
Cc1ccc(N=C2NC(=O)/C(=C\c3ccsc3)S2)c(C)c1	-16.3	-5.0	16.7	14.5	71.8*	-15.1
COC(=O)c1ccc(Cn2c(C)c(C(=O)NCc3cccs3)sc2=O)o1	11.2	·	-7.3	12.0	·	19.2
COc1ccc(CCn2c(=N)c(C(=O)NCc3ccco3)cc3c(=O)n4ccccc4nc32)cc1OC	-6.7	-4.3	-24.7	6.5	·	2.0
CCOC(=O)c1c(NC(=O)CN2C(=O)NC3(CCCC3)C2=O)sc(C)c1CC	-15.1	-12.8	16.7	16.5	·	4.5
SMILES	KKLEB cytotox	TRPM1 prom inh	CF NFkB block	Peg3 prom inh	CHOP inh	HIF-2a inh
Cc1cc(N/N=C/c2ccccc2O)c2ccccc2n1	2.3	7.6	-134.3	10.7	·	-88.8
CCCCCCCCN1C(=O)[C@H](CC(=O)NCCCN2CCCC2=O)C[C@@]2(C(=O)OC)CC(C)(C)CC=C12	·	·	·	·	·	10.6
CC(C)COCc1ccc(O)c2ncccc12	-1.3	62.6*	2.0	55.1*	63.8	21.3
CSCCC(NS(=O)(=O)c1ccc2c(c1)OCCO2)C(=O)N(C)Cc1ccc(C)cc1 (configuration not stated)	-12.6	9.2	6.3	18.4	·	14.3
CC1(C(=O)NS(=O)(=O)Cc2ccccc2)CCN1C(=O)C1(c2ccc(Cl)cc2)CCC1 (configuration not stated)	1.8	·	-5.5	-0.1	·	-0.2
Cn1cc(C2CC(c3ccccc3)=NN2C(=O)c2ccccc2)c2ccccc21 (configuration not stated)	-15.6	-5.8	-1.2	-11.1	66.5	-61.0
CN(C)C(=S)N=c1ssc(=S)n1Cc1cccnc1	-23.3	32.2	16.0	18.8	·	1.6
COCCn1c(C)cc(C(=O)COC(=O)c2ccc[nH]c2=O)c1C	1.7	15.3	10.6	51.7*	43.1	31.2
O=C(CSc1ccc(Cl)cc1)N1CCN(c2ccc([N+](=O)[O-])cc2Cl)CC1	-1.3	2.3	-6.1	16.4	78.1*	-10.1
O=C(Nc1nnc(-c2ccc3c(c2)CCCC3)o1)C1COc2ccccc2O1 (configuration not stated)	-1.5	·	-19.5	-40.0	63.0	-68.2
CC[C@]12c3[nH]c4ccc(Cl)cc4c3CCN1C(=O)[C@@H](CC(=O)NC/C=C(\C)CCC=C(C)C)C[C@@H]2C(=O)N1CCN(C(=O)C2CC2)CC1	-3.8	38.5	19.1	60.0*	·	-27.7
COc1ccccc1C(=O)NC(=O)COC(=O)Cn1cnc2c1c(=O)n(C)c(=O)n2C	1.1	5.9	-0.3	-2.1	·	14.9
NCCNS(=O)(=O)c1cccc2cnccc12	·	·	·	·	8.0	·
CCOC(=O)Nc1ccc2c(COC(=O)C(NS(=O)(=O)c3ccc(Cl)cc3)C(C)O)cc(=O)oc2c1 (configuration not stated)	-4.3	-14.9	9.6	-40.6	·	-77.9
C[C@@H]1CN([C@@H](C)CO)C(=O)CCCn2nncc2CO[C@H]1CN(C)C(=O)C1CC1	-0.4	·	-15.1	-18.4	·	10.8
Cc1cccc(NC(=O)CS(=O)CC(=O)Nc2cnc3ccccc3c2)c1C (configuration not stated)	0.8	8.0	-5.1	17.6	·	11.2
Cc1ccsc1/C=C1\CCc2ccccc2C1=O	-47.8	4.2	-23.7	-114.1	76.9*	-148.0
CC1CCN(S(=O)(=O)c2cccc(C(=O)Nc3ccccc3)c2)CC1	1.1	9.3	3.0	15.3	0.7	10.3
CCOc1ccc(S(=O)(=O)N2CCC(C(=O)NCCN3CCOCC3)CC2)cc1C	1.5	20.9	8.2	-1.6	·	10.2
CC(C)=CCC/C(C)=C/CNC(=O)CC1C[C@H](C(=O)N(C(C)C)C(C)C)[C@@]2(C)c3[nH]c4ccccc4c3CCN2C1=O (some centres not stated)	-4.2	1.1	16.8	89.3*	·	-0.4
CCCS(=O)(=O)NC(=O)C1(C)CCCN(C(=O)c2cccc(Cl)c2)C1 (configuration not stated)	-0.8	·	0.6	-5.7	·	3.7
CCCOc1ccc(C(=O)N(CC(C)C)c2c(N)n(Cc3ccccc3)c(=O)[nH]c2=O)cc1	1.7	-1.9	-30.7	1.5	·	-1.1
CCN(CC)c1ccc(C(=O)NC(=S)Nc2cc(S(=O)(=O)N3CCOCC3)ccc2-n2cncn2)cc1	-70.8*	19.7	30.8	7.8	26.6	18.0
